From PubChem BioAssay AID1745856 (National Center for Advancing Translational Sciences (NCATS), 2022) come the findings set out here.

The structures appear in SMILES notation. The whole screen tested about 120,000 compounds, of which about 270 (0.23%) were called active. Not shown: some 5% with an inconclusive outcome. The sample as a whole holds a higher share of actives than the screen did. A number with no mark means an inactive call. Calls come from the whole dose curve.
% is set by controls: 0 for no effect and ±100 for the full control effect; potency is the fitted concentration of half-maximal effect.

The nature of the experiment: Primary qHTS Assay for Foot and Mouth Disease Virus Antivirals against NCGC Sytravon and CBC Compound Libraries: Firefly Luciferase Signal. Note: nearly all actives have a fitted effect of over 60% in size. To be noted: FMDV antiviral cell assay; series mostly up to 57.5 µM; activity change, negative = inhibition: at the top concentration. On the technique in general: In qHTS, concentration-response curves come from the screen itself.
`Cc1ccc(-c2nc(CC(=O)NCc3ccc(Cl)cc3)cs2)o1`: the “activity change, negative = inhibition” value was 11%.

Turning to `N#Cc1ccccc1N=Cc1ccc2ccccc2c1`, the “activity change, negative = inhibition” value was 92.7%. For `Cc1ccc(-c2noc(-c3occc3Br)n2)cc1`, the “activity change, negative = inhibition” value is 193%. Same read-out and setting: the figure for `CCSc1ncc(Cl)c(C(=O)Nc2cc(C)ccc2C)n1` is -12.3%. On to `O=C(OCc1ccc(Cl)cc1Cl)c1c(F)cccc1F`, for which the “activity change, negative = inhibition” value was 29.2%. Consider `CCOc1ccccc1-c1nn2c(CN3CCCCC3)nnc2s1`, for which the “activity change, negative = inhibition” value was -3.75%. Same read-out and setting: the same measure for `Cc1ccc(NC(=O)c2cccc(CS(C)=O)c2)c(C)c1` (stereo not drawn): 0%; for `CCN(CC)c1ccc(NS(=O)(=O)c2cc(-c3cc(C)no3)ccc2C)c(C)c1`: -2.71%.

`COc1ccc2c(C)c(CC(=O)N3CCN(c4ccccn4)CC3)c(=O)oc2c1OC`: the “activity change, negative = inhibition” value was -12.5%. As for `CCOc1ccccc1OCC(=O)Nc1cccc2ncccc12`, the Potency is 8.91 µM (active).

As to `CCC1CN(S(=O)(=O)c2cc(-c3cc(C)no3)ccc2C)c2cc(C)ccc2O1` (stereo not drawn), the “activity change, negative = inhibition” value is 29.8%. The same measure, in the same setting: the same measure for `Cc1ccc(-c2csc3c2NC(=O)CC3c2ccc(C)cc2)cc1` (stereo not drawn): 7.72%.

Regarding `Cc1cc(O)c2c(C)c(CC(=O)Nc3nc4ccccc4[nH]3)c(=O)oc2c1`, the “activity change, negative = inhibition” value is 1.93%.

`O=S(=O)(NCC12CC3CC(CC(C3)C1)C2)c1cccs1`: the “activity change, negative = inhibition” value is 0.0354%.

For the molecule `Cc1cc(=O)n2c3ccccc3n(CC(O)CNc3ccc(Cl)cc3)c2c1C#N` (stereo not drawn), the “activity change, negative = inhibition” value was -3.73%. As to `COc1ccccc1Oc1coc2cc(OCc3ccc(Cl)cc3)ccc2c1=O`, the “activity change, negative = inhibition” value was 21.1%.

For the molecule `CCCCC(CC)CNc1ncnc2sccc12` (stereo not drawn), the Potency is 8.91 µM (active).

In the case of `CC(Cn1cccn1)NC(=O)c1cc(Cl)c2c(c1)OCO2` (stereo not drawn), the “activity change, negative = inhibition” value was 0%.

Take `Cc1nccn1CCc1nc2cc(NC(=O)C(C)C)ccc2n1C`: the “activity change, negative = inhibition” value is -8.8%. Still for that read-out and setting: the figure for `CC(Sc1nnc(CCC(N)=O)n1C1CC1)C(=O)c1c[nH]c2ccccc12` (stereo not drawn) is 0.749%. Regarding `O=C(NCc1ccccn1)C1c2ccccc2C(=O)N(C2CCCC2)C12CCCC2` (stereo not drawn), the “activity change, negative = inhibition” value was 0.974%. As for `O=C(NCc1cccnc1)C(F)(F)C(F)(F)C(F)(F)F`, the “activity change, negative = inhibition” value was -6.42%. On to `Cc1cc(C)c2c(c1)C(=O)CCC2`, for which the “activity change, negative = inhibition” value is 14.9%.

Consider `CCOc1ccc2c(c1)cc(C(=O)Nc1cc(OC)ccc1OC)n2C`, for which the “activity change, negative = inhibition” value is 6.52%. Turning to `COc1ccc(-c2csc3c2NC(=O)CC3c2ccc(OCC(N)=O)c(OC)c2)cc1` (stereo not drawn), the Potency was 3.98 µM (active).

As to `CCOc1cc(-c2nnc(SCC(=O)NC3CCCC3)nc2-c2ccc(OC)c(OCC)c2)ccc1OC`, the “activity change, negative = inhibition” value was 38.3%.

`COc1ccc(/C=C2\Oc3cc(OS(=O)(=O)c4ccc(C)cc4)ccc3C2=O)c(OC)c1OC`: the “activity change, negative = inhibition” value was 0.175%. On the same count and under the same terms, the same measure for `CC1CCN(S(=O)(=O)N(C)Cc2ccc3c(c2)OCCO3)CC1`: -4.77%.

With `CC(=O)Nc1ccc(C(=O)COc2ncnc3sccc23)cc1`, the “activity change, negative = inhibition” value is 18.7%. Still for that read-out and setting: the same measure for `C=C(C)C#CC(Cc1ccccc1)NCC1CC1` (stereo not drawn): 4.99%.

For `CC(=O)N1CCN(C(=O)CCC(=O)N2CCC(c3noc4cc(F)ccc34)CC2)CC1`, the “activity change, negative = inhibition” value is 5.39%. `Cc1oc(C)c(C(=O)Nc2ccccc2O)c1C`: the “activity change, negative = inhibition” value is 0%. As to `COc1cccc(NC(=O)CCCc2nc(C(C)C)no2)c1`, the “activity change, negative = inhibition” value was 9.4%. With `COc1ccc(C=O)cc1OCc1c(F)cccc1Cl`, the “activity change, negative = inhibition” value was 7.96%. Take `COCCn1c(-n2nc(C)cc2C)nc2c1c(=O)n(Cc1ccccc1F)c(=O)n2C`: the “activity change, negative = inhibition” value is -7.87%. Still for that read-out and setting: the same measure for `Cc1cnc2c(S(=O)(=O)N3CCN(C(C)CC#N)CC3)cccc2c1` (stereo not drawn): 8.29%. Still for that read-out and setting: the same measure for `CC(C)c1cccc(NC(=O)Cc2c[nH]c3ccccc23)c1`: 18.7%.

As for `Cn1nc(CC(=O)Nc2cccc(Cl)c2)c2ccccc2c1=O`, the Potency was 8.91 µM (active). On to `Cn1cc2c(C(F)(F)F)cc(=O)n(CCC(=O)O)c2n1`, for which the “activity change, negative = inhibition” value was 6.41%. Still for that read-out and setting: the same measure for `O=S(Cc1ccccc1)Cc1cccc(F)c1` (stereo not drawn): 2.48%. Still for that read-out and setting: the figure for `CC(C(=O)Nc1cccc(C#N)c1)n1nnc(-c2cccc(C(F)(F)F)c2)n1` (stereo not drawn) is -10.8%; for `CCn1nc(C(=O)Nc2nnc(Cc3ccccc3)s2)c2ccccc2c1=O` it is 15.9%. Still for that read-out and setting: the same measure for `CCCc1cc(=O)oc2c(C)c(OCC(=O)OC(C)C)ccc12`: 9.01%; for `CCCNc1c(NC(=O)Nc2ccccc2C)c(=O)oc2ccccc12`: 15.8%; for `Cc1ccc(N2CCN(C(=O)c3nn(C)c4c3CCc3sccc3-4)CC2)c(C)c1`: 18%.

Regarding `COc1ccc(C2CC(=O)Nc3c2c(=O)nc2c(C)cccn32)cc1OC` (stereo not drawn), the “activity change, negative = inhibition” value is -5.25%.

In the case of `O=C(Cc1ccccc1)Nc1ccc2oc(-c3ccc(F)cc3)nc2c1`, the “activity change, negative = inhibition” value was 108%. On the same count and under the same terms, the same measure for `CCOc1cc(-c2nnc(SCC(=O)NC3CCCCC3)nc2-c2ccc(OC)c(OCC)c2)ccc1OC`: -17.6%; for `COc1ccc(-c2cc(C(=O)N3CCN(CC(=O)N4CCOCC4)CC3)c3ccccc3n2)cc1`: 191%. Still for that read-out and setting: the figure for `CCOc1ccc(CN2CCC(N(C)Cc3ccccc3)CC2)cc1` is 2.31%; for `CCC(=O)Nc1ccc(C)cc1-c1nnc(SCC(=O)Nc2cc(Cl)ccc2Cl)[nH]c1=O` it is -0.529%; for `O=C(CN1CCN(CC(=O)Nc2ccccc2C(=O)c2ccccc2)CC1)Nc1cccc(F)c1` it is -12%. As for `Cc1cc(=O)oc2cc(OCC(=O)Nc3ccc(S(=O)(=O)N4CCOCC4)cc3)ccc12`, the “activity change, negative = inhibition” value is -5.69%.
